The list shows a part of the results. Results filed as inconclusive are left out. Active and inactive are the calls of the source.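 The calls were made as follows, unless noted: active = thallium flux slope more than 3 SD above or below the plate's solvent-only control mean, mostly below; inconclusive = the two repeat wells disagreed; inactive = no significant shift from solvent-only controls.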

One test concerns the target Solute carrier family 12 member 5 (Homo sapiens) (UniProt Q9H2X9). Put plainly: retest of KCC2 transport modulation, ouabain-free – cell-based, HEK293 KCC2, thallium flux, FluoZin2, secondary assay 2, confirmation (AID 1715).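 Also: raw slope with 0.1% DMSO as baseline and bumetanide as block control.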 The following applies: HEK293-KCC2, thallium flux FluoZin2 fluorescence; at 10 µM; actives lie on both sides; F/F0 rise rate, 10–20 s post-thallium.
Regarding `O=C(Nc1ccccc1F)C1C2C=CC3(O2)C1C(=O)N(c1cccnc1)C3C(=O)NC1CCCCC1` (centres undefined), the normalized thallium flux was 0.0222 (active).
On the same count and under the same terms, with `CCOC(=O)c1ccccc1N1C(=O)C2Sc3[nH]c(=O)sc3C(/C=C/c3ccccc3)C2C1=O` (centres undefined) the figure was 0.0266 (active); with `Cc1ccc(C(=O)NC(=S)Nc2ccccc2C)cc1`, 0.0421 (active).
The same measure, in the same setting: the same measure for `CC1CC(C)(C)n2c(O)c(N=NC(N)=S)c3cccc1c32` (centres undefined): 0.0382 (inactive); for `CC(C)CNC(=S)NC(=O)c1ccc(Cl)cc1`: 0.0638 (active); for `CC(C)(C)c1ccc(C(=O)NCC(=O)OCN2C(=O)c3ccccc3C2=O)cc1`: 0.031 (inactive).
Still for that read-out and setting: the same measure for `CCCC(=O)N1c2ccccc2NC2=C(C(=O)CCC2)C1c1ccc(F)cc1` (centres undefined): 0.0312 (inactive).
Consider `COc1ccc(Cl)cc1S(=O)(=O)Nc1cccc(C(=O)O)c1`, for which the normalized thallium flux was 0.0299 (inactive).
On to `C/C(=C\C(=O)c1ccc(Br)cc1)N1CCCCC1`, for which the normalized thallium flux is 0.0283 (inactive).
The same measure, in the same setting: with `CCOC(=O)c1c(NC(=S)NC)sc2c1CCCC2` the figure was 0.0972 (active).
Same read-out and setting: the same measure for `CCn1c(SCC(=O)c2ccc3ccccc3c2)nnc1-c1cccs1`: 0.0307 (inactive); for `Cc1sc2ncnc(Sc3nc4ccccc4s3)c2c1C`: 0.0292 (inactive); for `Cc1[nH]n(-c2ccccc2)c(=O)c1N=Nc1ccccc1C(=O)N1CCCCC1`: 0.03 (inactive).
Still for that read-out and setting: the same measure for `CCC(CC)NC(=O)CSc1nnc(-c2c[nH]c3ccccc23)o1`: 0.0248 (active).
Turning to `C=CCn1c(=S)[nH]c2nc3c(cc2c1=O)COC(C)(C)C3`, the normalized thallium flux is 0.0337 (inactive).
Still for that read-out and setting: the same measure for `C/C(=N\NC(=S)NC1CCCCC1)c1ccc(C)o1`: 0.0359 (inactive); for `Cc1cccc(N(CC(O)CN(C)C)S(=O)(=O)c2ccccc2)c1` (centres undefined): 0.0335 (inactive).
Still for that read-out and setting: the same measure for `C[C@@H](C(=O)Nc1ccc2ccccc2c1)[C@@H]1C[C@@]1(C)[C@@H](NC(=O)c1cccnc1)c1ccccc1`: 0.0226 (active).
As to `N#Cc1ccc(C(=O)Nc2nc(-c3cccs3)c(C(=O)C(F)(F)F)s2)cc1`, the normalized thallium flux is 0.033 (inactive).
The same measure, in the same setting: with `CC[C@@H](C)[C@@H](C(=O)N1CCN(C(=O)OC(C)(C)C)CC1)n1cc(CCC(=O)O)nn1` the figure was 0.0349 (inactive); with `O=C(CSc1cccc2cccnc12)N/N=C/c1cccnc1`, 0.0285 (inactive).
The same measure, in the same setting: with `N#Cc1c(-c2ccc(Cl)cc2)c2c([nH]c1=S)CCCC2` the figure was 0.0403 (active); with `CN1c2ccccc2-c2nc3ccccc3n2C1c1ccco1` (centres undefined), 0.0321 (inactive).

Test system in a further test: not listed separately
Description: compound effects on native HEK Tl+ uptake – HEK cells, counterscreen 1, counter-screen for KCC2 modulator project, confirmation (AID 1716;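 active = thallium flux rate significantly above the same plate's solvent-only control wells, beyond their mean plus 3 SD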). The following applies: HEK293 parental cells, thallium flux FluoZin2, ouabain; at 10 µM; baseline-ratio fluorescence slope, 10–20 s after thallium. (In general: A counterscreen serves to expose hits that act by an unwanted route or on another target.)
Take `CCOC(=O)c1ccccc1N1C(=O)C2Sc3[nH]c(=O)sc3C(/C=C/c3ccccc3)C2C1=O` (centres undefined): the thallium flux rate (normalised fluorescence) is 0.00732 (inactive).
In the case of `Cc1ccc(C(=O)NC(=S)Nc2ccccc2C)cc1`, the thallium flux rate (normalised fluorescence) was 0.0432 (active).
The same measure, in the same setting: the same measure for `CC(C)CNC(=S)NC(=O)c1ccc(Cl)cc1`: 0.0685 (active); for `CC(C)(C)c1ccc(C(=O)NCC(=O)OCN2C(=O)c3ccccc3C2=O)cc1`: 0.00756 (inactive); for `O=C(O)CS/C(=C\c1ccc(F)cc1)c1nc2ccccc2s1`: 0.00592 (active).
Still for that read-out and setting: with `CCCC(=O)N1c2ccccc2NC2=C(C(=O)CCC2)C1c1ccc(F)cc1` (centres undefined) the figure was 0.0072 (inactive); with `C/C(=C\C(=O)c1ccc(Br)cc1)N1CCCCC1`, 0.0152 (active); with `Cc1ccccc1-c1nc(CS(=O)(=O)CC(=O)N2CCc3ccccc3C2)c(C)o1`, 0.00685 (inactive).
For `CCOC(=O)c1c(NC(=S)NC)sc2c1CCCC2`, the thallium flux rate (normalised fluorescence) was 0.0987 (active).
On the same count and under the same terms, with `CCn1c(SCC(=O)c2ccc3ccccc3c2)nnc1-c1cccs1` the figure was 0.00707 (inactive); with `Cc1ccc(-c2noc(CN3CCN(Cc4ccccc4)CC3)n2)cc1`, 0.00768 (inactive); with `Cc1sc2ncnc(Sc3nc4ccccc4s3)c2c1C`, 0.00801 (inactive).
Regarding `Cc1[nH]n(-c2ccccc2)c(=O)c1N=Nc1ccccc1C(=O)N1CCCCC1`, the thallium flux rate (normalised fluorescence) was 0.0142 (active).
The same measure, in the same setting: with `CCC(CC)NC(=O)CSc1nnc(-c2c[nH]c3ccccc23)o1` the figure was 0.00757 (inactive).
Same read-out and setting: the same measure for `C/C(=N\NC(=S)NC1CCCCC1)c1ccc(C)o1`: 0.017 (active).
For the compound `Cc1cccc(N(CC(O)CN(C)C)S(=O)(=O)c2ccccc2)c1` (centres undefined), the thallium flux rate (normalised fluorescence) is 0.00768 (inactive).
On the same count and under the same terms, the same measure for `C[C@@H](C(=O)Nc1ccc2ccccc2c1)[C@@H]1C[C@@]1(C)[C@@H](NC(=O)c1cccnc1)c1ccccc1`: 0.00775 (inactive); for `N#Cc1ccc(C(=O)Nc2nc(-c3cccs3)c(C(=O)C(F)(F)F)s2)cc1`: 0.00821 (inactive).
For `CC[C@@H](C)[C@@H](C(=O)N1CCN(C(=O)OC(C)(C)C)CC1)n1cc(CCC(=O)O)nn1`, the thallium flux rate (normalised fluorescence) was 0.00923 (active).
On to `O=C(CSc1cccc2cccnc12)N/N=C/c1cccnc1`, for which the thallium flux rate (normalised fluorescence) is 0.0251 (active).
Same read-out and setting: the same measure for `N#Cc1c(-c2ccc(Cl)cc2)c2c([nH]c1=S)CCCC2`: 0.0184 (active); for `CN1c2ccccc2-c2nc3ccccc3n2C1c1ccco1` (centres undefined): 0.00467 (active).

The target of a further test is Solute carrier family 12 member 5 (Homo sapiens) (UniProt Q9H2X9). Put plainly: modulation of KCC2 thallium flux in HEK cells – cell-based, ouabain, retest, confirmation (AID 1717;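 active = thallium flux slope beyond 3 SD from same-plate DMSO control mean in most replicates, usually higher, sometimes lower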;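 also: slope of initial-normalized fluorescence between seconds 10 and 20 after thallium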). The following applies: HEK293-KCC2, thallium flux FluoZin2 fluorescence, at 10 µM, bidirectional: low = inhibitor, high = activator.
Chain of Solute carrier family 12 member 5 (Homo sapiens) (Q9H2X9 whole entry, looked up): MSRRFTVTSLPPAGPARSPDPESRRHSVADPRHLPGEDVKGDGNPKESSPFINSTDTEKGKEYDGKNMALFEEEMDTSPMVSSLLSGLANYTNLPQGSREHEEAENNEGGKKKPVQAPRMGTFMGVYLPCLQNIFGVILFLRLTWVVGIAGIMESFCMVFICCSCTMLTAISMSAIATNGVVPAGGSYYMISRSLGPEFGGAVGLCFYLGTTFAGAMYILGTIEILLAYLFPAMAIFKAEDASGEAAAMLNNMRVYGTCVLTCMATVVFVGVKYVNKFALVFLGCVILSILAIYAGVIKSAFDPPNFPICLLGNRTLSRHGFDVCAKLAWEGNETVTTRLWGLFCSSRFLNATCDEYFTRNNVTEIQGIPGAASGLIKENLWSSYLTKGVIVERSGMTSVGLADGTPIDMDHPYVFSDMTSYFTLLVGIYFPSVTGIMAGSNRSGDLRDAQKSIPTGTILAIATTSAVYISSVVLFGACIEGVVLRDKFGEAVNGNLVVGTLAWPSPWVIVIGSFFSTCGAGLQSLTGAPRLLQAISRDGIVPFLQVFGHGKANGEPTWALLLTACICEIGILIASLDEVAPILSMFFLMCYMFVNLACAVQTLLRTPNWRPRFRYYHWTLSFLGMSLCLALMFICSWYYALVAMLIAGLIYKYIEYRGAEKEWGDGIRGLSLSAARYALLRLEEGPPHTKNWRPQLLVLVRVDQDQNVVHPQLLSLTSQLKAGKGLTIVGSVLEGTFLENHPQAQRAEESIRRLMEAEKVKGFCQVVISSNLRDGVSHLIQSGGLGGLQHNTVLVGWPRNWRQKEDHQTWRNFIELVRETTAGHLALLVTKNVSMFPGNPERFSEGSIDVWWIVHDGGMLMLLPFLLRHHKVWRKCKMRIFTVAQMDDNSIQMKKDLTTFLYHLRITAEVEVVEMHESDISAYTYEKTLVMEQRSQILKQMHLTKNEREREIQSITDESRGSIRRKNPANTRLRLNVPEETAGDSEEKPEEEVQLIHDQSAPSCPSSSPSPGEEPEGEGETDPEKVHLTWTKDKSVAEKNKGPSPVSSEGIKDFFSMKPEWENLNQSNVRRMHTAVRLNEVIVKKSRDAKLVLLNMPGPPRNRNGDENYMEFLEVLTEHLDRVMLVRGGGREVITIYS
Turning to `O=C(Nc1ccccc1F)C1C2C=CC3(O2)C1C(=O)N(c1cccnc1)C3C(=O)NC1CCCCC1` (centres undefined), the raw Tl+ flux slope (below DMSO = inhibition, above = activation) is 0.0131 (active).
On the same count and under the same terms, with `CCOC(=O)c1ccccc1N1C(=O)C2Sc3[nH]c(=O)sc3C(/C=C/c3ccccc3)C2C1=O` (centres undefined) the figure was 0.00834 (active).
The same measure, in the same setting: the same measure for `Cc1ccc(C(=O)NC(=S)Nc2ccccc2C)cc1`: 0.0453 (active).
The same measure, in the same setting: the same measure for `CC1CC(C)(C)n2c(O)c(N=NC(N)=S)c3cccc1c32` (centres undefined): 0.0373 (active).
Regarding `CC(C)CNC(=S)NC(=O)c1ccc(Cl)cc1`, the raw Tl+ flux slope (below DMSO = inhibition, above = activation) is 0.0663 (active).
The same measure, in the same setting: the same measure for `CC(C)(C)c1ccc(C(=O)NCC(=O)OCN2C(=O)c3ccccc3C2=O)cc1`: 0.0171 (inactive).
Still for that read-out and setting: the same measure for `O=C(O)CS/C(=C\c1ccc(F)cc1)c1nc2ccccc2s1`: 0.011 (active).
Same read-out and setting: with `CCCC(=O)N1c2ccccc2NC2=C(C(=O)CCC2)C1c1ccc(F)cc1` (centres undefined) the figure was 0.0212 (inactive); with `Cc1ccccc1-c1nc(CS(=O)(=O)CC(=O)N2CCc3ccccc3C2)c(C)o1`, 0.0154 (active).
In the case of `CCn1c(SCC(=O)c2ccc3ccccc3c2)nnc1-c1cccs1`, the raw Tl+ flux slope (below DMSO = inhibition, above = activation) is 0.0159 (active).
On the same count and under the same terms, the same measure for `Cc1ccc(-c2noc(CN3CCN(Cc4ccccc4)CC3)n2)cc1`: 0.0139 (inactive); for `Cc1[nH]n(-c2ccccc2)c(=O)c1N=Nc1ccccc1C(=O)N1CCCCC1`: 0.0253 (active); for `C/C(=N\NC(=S)NC1CCCCC1)c1ccc(C)o1`: 0.0406 (active).
The same measure, in the same setting: with `Cc1cccc(N(CC(O)CN(C)C)S(=O)(=O)c2ccccc2)c1` (centres undefined) the figure was 0.0203 (inactive).
With `C[C@@H](C(=O)Nc1ccc2ccccc2c1)[C@@H]1C[C@@]1(C)[C@@H](NC(=O)c1cccnc1)c1ccccc1`, the raw Tl+ flux slope (below DMSO = inhibition, above = activation) was 0.0135 (active).
Same read-out and setting: with `N#Cc1ccc(C(=O)Nc2nc(-c3cccs3)c(C(=O)C(F)(F)F)s2)cc1` the figure was 0.0191 (inactive); with `CC[C@@H](C)[C@@H](C(=O)N1CCN(C(=O)OC(C)(C)C)CC1)n1cc(CCC(=O)O)nn1`, 0.0234 (inactive); with `O=C(CSc1cccc2cccnc12)N/N=C/c1cccnc1`, 0.0449 (active).
Same read-out and setting: the same measure for `N#Cc1c(-c2ccc(Cl)cc2)c2c([nH]c1=S)CCCC2`: 0.0302 (active).

(Values after PubChem BioAssay.)
